Measurements taken from PubChem BioAssay AID1159580 (chemical genetic matrix, 2015).
Several values for one entry are separate records, joined by “and”; a condition that tells them apart may be missing. Equal entries are not always repeated. Out of some 5,500 compounds screened, about 2,000 (36%) were called active. About 18% were inconclusive and are not listed. No stated cut-off is given here; in the data, active means normalized growth mostly below about 0.91 (no sharp cut-off); inconclusive means no clear call, values can overlap the other calls; inactive means mostly above about 0.92. The list shows a part of the results.

Test: chemical genetic growth profiling, strain panel (AID 1159580);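 further: tested at 20 µM; growth read once vehicle control cultures reached saturation at 30 °C; 1 = growth at the plate median or of vehicle wells; lower values mean less growth of the strain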
Conditions: S. cerevisiae deletion strains, growth OD

Measured: normalized growth

CCCCCCCCCCCCCCCC[n+]1ccccc1
active: locus YAL013W, strain DEP1, active compounds read low 0.0574 | locus YAL021C, strain ccr4, active compounds read low 0.0611 | locus YAL026C, strain drs2, active compounds read low 0.0581 | locus YAL030W, strain snc1, active compounds read low 0.0525 | locus YBL061C, strain skt5, active compounds read low 0.0581 | locus YBR009C, strain hhf1, active compounds read low 0.0558 | locus YBR021W, strain FUR4, active compounds read low 0.0963 | locus YBR023C, strain chs3, active compounds read low 0.0594 | locus YBR171W, strain sec66, active compounds read low 0.0739 | locus YBR229C, strain ROT2, active compounds read low 0.0303 | locus YBR231C, strain swc5, active compounds read low 0.0577 | locus YBR279W, strain paf1, active compounds read low 0.0555 | locus YCL011C, strain gbp2, active compounds read low 0.053 | locus YCL016C, strain dcc1, active compounds read low 0.0599 | locus YCL029C, strain bik1, active compounds read low 0.058 | locus YCL061C, strain MRC1, active compounds read low 0.0607 | locus YCL069W, strain vba3, active compounds read low 0.0581 | locus YCR088W, strain abp1, active compounds read low 0.0584 | locus YDL005C, strain med2, active compounds read low 0.0695 | locus YDL035C, strain GPR1, active compounds read low 0.0498 | locus YDL040C, strain nat1, active compounds read low 0.0541 | locus YDL074C, strain BRE1, active compounds read low 0.0827 | locus YDL101C, strain DUN1, active compounds read low 0.0526 | locus YDL134C, strain PPH21, active compounds read low 0.0538 | locus YDL185W, strain tfp1, active compounds read low 0.0538 | locus YDL192W, strain arf1, active compounds read low 0.0595 | locus YDR001C, strain nth1, active compounds read low 0.0571 | locus YDR069C, strain doa4, active compounds read low 0.0582 | locus YDR101C, strain arx1, active compounds read low 0.0554 | locus YDR137W, strain rgp1, active compounds read low 0.0947 | locus YDR150W, strain NUM1, active compounds read low 0.0551 | locus YDR159W, strain sac3, active compounds read low 0.0818 | locus YDR162C, strain NBP2, active compounds read low 0.047 | locus YDR195W, strain ref2 0.109 | locus YDR297W, strain sur2, active compounds read low 0.0517 | locus YDR318W, strain mcm21, active compounds read low 0.0596 | locus YDR334W, strain swr1, active compounds read low 0.061 | locus YDR335W, strain msn5, active compounds read low 0.0563 | locus YDR388W, active compounds read low 0.0552 | locus YDR392W, strain spt3, active compounds read low 0.068 | locus YDR502C, strain sam2, active compounds read low 0.0615 | locus YEL003W, strain gim4, active compounds read low 0.0501 | locus YEL037C, strain rad23, active compounds read low 0.0542 | locus YEL061C, strain CIN8 (second series), active compounds read low 0.0582 | locus YEL061C, strain CIN8, active compounds read low 0.0502 | locus YER015W, strain faa2, active compounds read low 0.0581 | locus YER016W, strain bim1, active compounds read low 0.0593 | locus YER110C, active compounds read low 0.0712 | locus YER111C, strain swi4, active compounds read low 0.0669 | locus YER155C, strain BEM2 (second series), active compounds read low 0.0821 | locus YER155C, strain BEM2, active compounds read low 0.0622 | locus YER167W, strain BCK2, active compounds read low 0.0514 | locus YFR010W, strain ubp6, active compounds read low 0.0662 | locus YGL078C, strain dbp3, active compounds read low 0.0557 | locus YGL086W, strain mad1, active compounds read low 0.0563 | locus YGL167C, strain pmr1, active compounds read low 0.0673 | locus YGL173C, strain kem1, active compounds read low 0.0629 | locus YGL227W, strain vid30, active compounds read low 0.062 | locus YGL240W, strain doc1, active compounds read low 0.0671 | locus YGL248W, strain PDE1, active compounds read low 0.0451 | locus YGL253W, strain hxk2, active compounds read low 0.0516 | locus YGR135W, strain pre9, active compounds read low 0.0612 | locus YGR252W, strain gcn5, active compounds read low 0.17 | locus YHR013C, strain ard1, active compounds read low 0.0961 | locus YHR027C, strain rpn1, active compounds read low 0.0594 | locus YHR030C, strain SLT2, active compounds read low 0.0512 and 0.0945 | locus YHR079C, strain IRE1 (second series), active compounds read low 0.0605 | locus YHR079C, strain IRE1, active compounds read low 0.11 | locus YHR094C, strain hxt1, active compounds read low 0.0564 | locus YHR129C, strain ARP1, active compounds read low 0.0537 | locus YHR142W, strain chs7, active compounds read low 0.0693 | locus YHR200W, strain rpn10, active compounds read low 0.0581 | locus YIL066C, strain RNR3, active compounds read low 0.0411 | locus YIL073C, strain SPO22, active compounds read low 0.106 | locus YIL125W, strain kgd1, active compounds read low 0.0545 | locus YIR030C, strain dcg1, active compounds read low 0.0571 | locus YJL092W, strain hpr5, active compounds read low 0.0574 | locus YJL095W, strain BCK1 (second series), active compounds read low 0.0528 | locus YJL095W, strain BCK1, active compounds read low 0.0624 and 0.0966 | locus YJL115W, strain asf1, active compounds read low 0.0684 | locus YJL129C, strain trk1, active compounds read low 0.0768 | locus YJL134W, strain LCB3, active compounds read low 0.047 | locus YJL154C, strain vps35, active compounds read low 0.057 | locus YJL164C, strain tpk1, active compounds read low 0.0549 | locus YJL166W, strain qcr8, active compounds read low 0.0563 | locus YJL168C, strain set2, active compounds read low 0.0564 | locus YJL187C, strain SWE1 (second series), active compounds read low 0.0398 | locus YJL187C, strain SWE1, active compounds read low 0.0529 | locus YJR043C, strain POL32, active compounds read low 0.0648 | locus YJR066W, strain TOR1, active compounds read low -0.000212 | locus YKL009W, strain mrt4, active compounds read low 0.0643 | locus YKL068W, active compounds read low 0.0564 | locus YKL085W, strain MDH1 (second series), active compounds read low 0.0485 | locus YKL085W, strain MDH1, active compounds read low 0.0485 | locus YKL160W, strain elf1, active compounds read low 0.058 | locus YKR001C, strain vps1, active compounds read low 0.0609 | locus YKR026C, strain gcn3, active compounds read low 0.058 | locus YKR091W, strain srl3, active compounds read low 0.0563 | locus YLL001W, strain dnm1, active compounds read low 0.0595 | locus YLL026W, active compounds read low 0.0533 | locus YLL041C, strain sdh2, active compounds read low 0.0527 | locus YLR027C, strain aat2, active compounds read low 0.0516 | locus YLR039C, strain RIC1, active compounds read low 0.101 | locus YLR058C, strain SHM2, active compounds read low 0.0432 | locus YLR102C, strain apc9, active compounds read low 0.058 | locus YLR113W, strain HOG1, active compounds read low 0.126 | locus YLR221C, strain rsa3, active compounds read low 0.0565 | locus YLR258W, strain gsy2, active compounds read low 0.0549 | locus YLR262C, strain YPT6 (second series), active compounds read low 0.0739 | locus YLR262C, strain YPT6, active compounds read low 0.0999 | locus YLR268W, strain sec22, active compounds read low 0.0648 | locus YLR320W, strain mms22, active compounds read low 0.0701 | locus YLR330W, strain CHS5, active compounds read low 0.0543 | locus YLR342W, strain FKS1 (second series), active compounds read low 0.0596 | locus YLR342W, strain FKS1, active compounds read low 0.0608 | locus YLR357W, strain rsc2, active compounds read low 0.119 | locus YLR370C, strain arc18, active compounds read low 0.0588 | locus YLR371W, strain rom2, active compounds read low 0.0606 | locus YLR384C, strain iki3, active compounds read low 0.0569 | locus YLR418C, strain cdc73, active compounds read low 0.0923 | locus YML016C, strain PPZ1, active compounds read low 0.0531 | locus YML032C, strain rad52, active compounds read low 0.0676 | locus YML120C, strain ndi1, active compounds read low 0.0532 | locus YML124C, strain tub3, active compounds read low 0.0589 | locus YMR058W, strain fet3, active compounds read low 0.0569 | locus YMR078C, strain ctf18, active compounds read low 0.0681 | locus YMR125W, strain sto1, active compounds read low 0.0655 | locus YMR129W, active compounds read low 0.0538 | locus YMR205C, strain PFK2, active compounds read low 0.0777 | locus YMR223W, strain ubp8, active compounds read low 0.061 | locus YMR231W, strain pep5, active compounds read low 0.0645 | locus YMR307W, strain GAS1, active compounds read low 0.134 | locus YNL067W, strain RPL9B, active compounds read low 0.0493 | locus YNL071W, strain lat1, active compounds read low 0.0582 | locus YNL153C, strain GIM3, active compounds read low 0.0537 | locus YNL183C, strain NPR1, active compounds read low -0.00168 | locus YNL209W, strain ssb2, active compounds read low 0.0552 | locus YNL233W, strain BNI4, active compounds read low 0.0562 | locus YNL248C, strain rpa49, active compounds read low 0.0711 | locus YNL250W, strain rad50, active compounds read low 0.0768 | locus YNL271C, strain bni1, active compounds read low 0.0589 | locus YNL298W, strain CLA4, active compounds read low 0.0577 | locus YNL307C, strain MCK1, active compounds read low 0.0655 | locus YNL322C, strain KRE1 (second series), active compounds read low 0.06 | locus YNL322C, strain KRE1, active compounds read low 0.048 | locus YNR049C, strain mso1, active compounds read low 0.0552 | locus YNR052C, strain pop2, active compounds read low 0.0583 | locus YOL147C, strain pex11, active compounds read low 0.0569 | locus YOR001W, strain rrp6, active compounds read low 0.0649 | locus YOR061W, strain CKA2, active compounds read low 0.0309 | locus YOR069W, strain VPS5, active compounds read low 0.0516 | locus YOR070C, strain gyp1, active compounds read low 0.0562 | locus YOR080W, strain dia2, active compounds read low 0.0607 | locus YOR083W, strain WHI5, active compounds read low 0.0593 | locus YOR106W, strain vam3, active compounds read low 0.0617 | locus YOR136W, strain idh2, active compounds read low 0.0704 | locus YOR144C, strain elg1, active compounds read low 0.0544 | locus YOR184W, strain ser1, active compounds read low 0.0674 | locus YOR231W, strain MKK1, active compounds read low 0.0972 | locus YOR265W, strain rbl2, active compounds read low 0.0533 | locus YOR270C, strain vph1, active compounds read low 0.0863 | locus YOR290C, strain snf2, active compounds read low 0.0573 | locus YOR316C, strain cot1, active compounds read low 0.0567 | locus YPL051W, strain arl3, active compounds read low 0.06 | locus YPL055C, strain LGE1, active compounds read low 0.0709 | locus YPL078C, strain atp4, active compounds read low 0.0604 | locus YPL106C, strain sse1, active compounds read low 0.0881 | locus YPL240C, strain hsp82, active compounds read low 0.0535 | locus YPL241C, strain CIN2, active compounds read low 0.0502 | locus YPL256C, strain CLN2, active compounds read low 0.113 | locus YPR119W, strain clb2, active compounds read low 0.0599 | locus YPR141C, strain kar3, active compounds read low 0.0617 | locus YPR163C, strain tif3, active compounds read low 0.0683 | locus YPR167C, strain met16, active compounds read low 0.06 | strain wtn01, active compounds read low 0.061
